# The OligoGym collection
# Target: LPAR3
# Test: pooled miR-30 sensor sort-seq; sequence = guide strand
# Conditions: shRNA
# Also: reference of the scale not given here.
row,Sequence,sensor-assay potency score (higher = more potent)
1,TTAAACATCAGGAATACATAGG,-0.219
2,TTGCAGACTGCACCTTGGCTAA,-1.28
3,ATGAGGTTGGACACTGTCCAGA,-1.36
4,TTGACAGTCAAAGTTTTTGAAA,-1.6
5,TTCCTCTTGACGTACACGTAGA,-0.848
6,TTGACGTACACGTAGATCCGCA,0.439
7,TAAGACAGTCATCACCGTCTTC,-0.295
8,TAAATTAGCCAACAGGTAGTAG,-0.542
9,TTGGCTAATACTATCCTCTATG,-0.824
10,TTGTAGGAGTAGATGATGGGGT,-0.155
11,TTCTGTTTTTGATCACTGCCGC,-0.331
12,TTCCTGTCCAGTCATCGACAGT,-1.5

# Target: LRCH2
# Test: as above
# Conditions: shRNA
row,Sequence,sensor-assay potency score (higher = more potent)
1,TATTACTTGTAAATGATGCAGC,0.387
2,TTGTTCATCTATTTGATCCTTC,0.648
3,TTCTTCTCATTGTAAATCCTGG,-0.64
4,TTAAACATATCTGTGCTGGTGG,0.402
5,TTCATCTATTTGATCCTTCTGA,0.249
6,TTCATTGCCACTTGAACTCTTC,0.503
7,TATCCATTCTGCAACATGCTTG,-0.471
8,TTTATTACAAGAGAAATCCAGC,-0.214
9,TACTTGTAAATGATGCAGCTTT,0.0854
10,TTGCAATGGATTGTTATCCAAA,-1.31
11,TTCATCTGCTGAGACACTCTTT,0.135
12,TTTATTATTACTGACGACCAAA,-1.09

# Target: LRRC14
# Test: as above
# Conditions: shRNA
row,Sequence,sensor-assay potency score (higher = more potent)
1,TACCACTGTCTTCTTGTCCATG,-0.472
2,TTGTCCTCGCCATCCACGGAGG,-1.48
3,TTGAAGCGCAGGTCCACGCGGC,-0.0617
4,TCACGCAGACAGGTGAAGCGGC,-0.746
5,TTCCACACCATCATCCAAGAGG,-1.09
6,TAGCAGTCCACAGGGAAGGGGT,-0.698
7,ATGCACATAGTGGAGCCGCAGG,-1.72
8,TGGCACTGCAGCACCTGCCGTG,-0.778
9,TTGTCCATGAAGGCCACCTTGA,-1.21
10,TAGCGGAAGTTGTCCTCGCCAT,-0.494
11,TTGAGGTGGGCAGCATGTGGGC,-1.24
12,TACGGCAGCAGTACAGTCCCAC,-0.572
